Activity calls are given as the source filed them. Unless noted, how the calls were made is not given here.

The nature of experiment [1]: resazurin metabolic signal in HepG2 cells – cell-based, resazurin fluorescence, 24 h, PK04 Diversity Set, profiling panel (AID 1172). The settings on record: HepG2 viability, higher = more signal. (In general: Alamar Blue is a resazurin reagent that responds to reducing activity.)
Experiment [2] can be described thus: budding yeast growth changes without added modifier – OD600, strain BY4716, 24 h, basal condition, primary screen (AID 1173). The settings on record: S. cerevisiae BY4716 growth, OD600, 24 h; higher = more signal, called active from +8 up or from −8 down.
The nature of experiment [3]: viability profiling in MM1S myeloma cells – cell-based, resazurin fluorescence, basal, 24 h, PK04 Diversity Set, profiling panel (AID 1174).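 Further: MM1S multiple myeloma cell line.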 The following applies: higher = more signal, called active from +8 up or from −8 down.
The target in experiment [4] is Dihydroorotate dehydrogenase (quinone), mitochondrial (Plasmodium falciparum (isolate 3D7)) (UniProt Q08210). Put plainly: inhibition of P. falciparum DHODH – biochemical, C-terminal His tag, absorbance 600 nm, primary screen (AID 1175).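 Further: recombinant parasite enzyme with a five histidine tag at its C terminus.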 The settings on record: PfDHODH enzyme, DCIP absorbance 600 nm; higher = more signal, called active from +8 up or from −8 down.
The nature of experiment [5]: inhibition of PAO1 biofilm formation – strain PAO1, LB-PBS medium, absorbance 600 nm, primary screen (AID 1176). The settings on record: P. aeruginosa PAO1 growth/biofilm, A600, 12 h; higher = more signal.
The nature of experiment [6]: growth modulation of vineyard yeast isolate – strain RM11-1a, OD600, basal, 24 h, primary screen (AID 1177).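 Further: cultures grown under basal conditions with no added stressor.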 The following applies: S. cerevisiae RM11-1a growth, OD600, 24 h; higher = more signal, called active from +8 up or from −8 down.
A short description of experiment [7]: growth of efflux-deficient E. coli DRC39 – strain DRC39, OD650, 24 h, E. coli filamentation inducers, primary screen (AID 1178).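 Further: growth measured as culture turbidity by optical density at 650 nm.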 The settings on record: E. coli DRC39 acrAB, higher = more signal, called active from +8 up or from −8 down.
The nature of experiment [8]: growth of efflux-deficient E. coli DRC39 – strain DRC39, OD650, 48 h, E. coli filamentation inducers, primary screen (AID 1179).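 Further: screen aims at cell division blockers that make cells filament.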 The following applies: E. coli DRC39 delta-acrAB growth, higher = more signal, called active from +8 up or from −8 down.
Experiment [9] can be described thus: viability profiling in RPMI8226 myeloma cells – cell-based, resazurin fluorescence, basal, 24 h, PK04 Diversity Set, profiling panel (AID 1180).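 Further: RPMI8826 multiple myeloma cell line at 5000 cells per well.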 The following applies: higher = more signal.
Experiment [10] addresses E3 ubiquitin-protein ligase XIAP (Homo sapiens) (UniProt P98170). Put plainly: small molecules binding XIAP protein – biophysical, small-molecule microarray, fluorescence 635 nm, primary screen (AID 1181).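 Further: score merges 667 nm emission and signal to noise over triplicate slides.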 The following applies: higher = more signal.
In experiment [11] the test system is XIP peptide (Xip251-270) binding. Put plainly: XIP fragment 251-270 binding compounds – biochemical, small-molecule microarray, fluorescence 635/667 nm, 0.1 µg/mL protein, primary screen (AID 1182). The settings on record: fluorescent protein binding, 635 nm, higher = more signal, called active from +8 up or from −8 down.
In another experiment the test system is XIP peptide (Xip251-270). Put plainly: compounds binding XIP fragment 251-270 – biochemical, small-molecule microarray, fluorescence 635/667 nm, 0.5 µg/mL protein, primary screen (AID 1183). The following applies: fluorescence 635 nm, higher = more signal.
Experiment [12] is described as follows: blood-stage malaria parasite viability loss – strain 3D7, DAPI fluorescence, 100 nL, primary screen (AID 1184).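 Further: parasites grown inside human red blood cells in medium with human serum.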 The settings on record: P. falciparum 3D7 growth, 3 d, higher = more signal.
The target of experiment [13] is Homeobox protein Hox-A13 (Mus musculus) (UniProt Q62424). Put plainly: disruptors of Hoxa13 oligonucleotide interaction – biochemical, fluorescence polarization, labeled oligonucleotide, primary screen (AID 1185). The settings on record: Hoxa13:DNA binding, 15 min, higher = more signal, called active from +8 up or from −8 down. For orientation: Polarisation of emitted light reports the rotation of a fluorescent probe.

Experiment [14] is described as follows: blockers of DNA damage checkpoint Chk1 activation – imaging, HeLa, hydroxyurea, phospho-Chk1 antibody, percent positive cells, primary screen (AID 1186). The settings on record: hydroxyurea-induced phospho-Chk1 immunofluorescence imaging, higher = more signal.
Experiment [15] in a line: blockers of DNA damage checkpoint Chk1 activation – imaging, HeLa, hydroxyurea, phospho-Chk1 nuclear intensity, primary screen (AID 1187). The settings on record: hydroxyurea-induced phospho-Chk1 immunofluorescence imaging, higher = more signal.

Homeobox protein Hox-A13 (Mus musculus), sequence (Q62424 whole entry, looked up): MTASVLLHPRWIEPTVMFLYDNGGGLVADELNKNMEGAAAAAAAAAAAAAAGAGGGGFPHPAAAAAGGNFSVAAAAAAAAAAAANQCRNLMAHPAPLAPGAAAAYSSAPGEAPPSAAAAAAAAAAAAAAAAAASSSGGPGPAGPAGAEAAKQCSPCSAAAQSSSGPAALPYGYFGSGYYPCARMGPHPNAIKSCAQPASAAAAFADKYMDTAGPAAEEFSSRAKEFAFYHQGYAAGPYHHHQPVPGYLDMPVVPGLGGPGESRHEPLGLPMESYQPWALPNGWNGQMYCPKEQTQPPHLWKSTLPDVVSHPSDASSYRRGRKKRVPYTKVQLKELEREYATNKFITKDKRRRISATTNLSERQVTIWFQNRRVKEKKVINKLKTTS
E3 ubiquitin-protein ligase XIAP (Homo sapiens), sequence (P98170 whole entry, looked up, the tested form may be a part): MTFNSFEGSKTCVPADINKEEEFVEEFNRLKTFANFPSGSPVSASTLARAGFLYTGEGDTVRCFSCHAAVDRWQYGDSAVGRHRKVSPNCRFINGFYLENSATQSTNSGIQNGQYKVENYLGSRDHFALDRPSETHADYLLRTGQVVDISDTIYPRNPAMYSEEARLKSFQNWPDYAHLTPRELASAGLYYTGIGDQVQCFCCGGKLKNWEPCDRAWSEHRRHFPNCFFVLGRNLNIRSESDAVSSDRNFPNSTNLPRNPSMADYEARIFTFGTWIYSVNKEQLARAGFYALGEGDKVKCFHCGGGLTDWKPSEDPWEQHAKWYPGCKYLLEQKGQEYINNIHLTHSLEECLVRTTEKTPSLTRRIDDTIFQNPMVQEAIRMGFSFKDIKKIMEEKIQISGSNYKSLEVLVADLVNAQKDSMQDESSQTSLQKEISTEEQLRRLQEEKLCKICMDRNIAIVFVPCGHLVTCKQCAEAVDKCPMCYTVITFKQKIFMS
Dihydroorotate dehydrogenase (quinone), mitochondrial (Plasmodium falciparum (isolate 3D7)), sequence (Q08210 whole entry, looked up): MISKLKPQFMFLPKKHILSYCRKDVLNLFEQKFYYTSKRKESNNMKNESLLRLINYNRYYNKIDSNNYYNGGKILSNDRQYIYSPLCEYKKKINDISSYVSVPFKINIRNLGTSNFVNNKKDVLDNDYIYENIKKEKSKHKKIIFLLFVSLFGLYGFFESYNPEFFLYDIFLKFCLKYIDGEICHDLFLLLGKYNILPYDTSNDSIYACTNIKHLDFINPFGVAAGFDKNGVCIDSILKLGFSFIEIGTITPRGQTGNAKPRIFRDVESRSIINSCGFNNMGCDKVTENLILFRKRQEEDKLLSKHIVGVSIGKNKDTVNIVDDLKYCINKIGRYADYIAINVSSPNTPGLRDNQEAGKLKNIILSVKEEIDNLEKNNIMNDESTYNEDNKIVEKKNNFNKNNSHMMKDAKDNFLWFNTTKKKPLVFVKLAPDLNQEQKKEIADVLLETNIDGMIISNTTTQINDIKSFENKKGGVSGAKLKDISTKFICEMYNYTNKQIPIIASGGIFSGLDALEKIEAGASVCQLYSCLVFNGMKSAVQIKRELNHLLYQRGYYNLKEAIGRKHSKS

Regarding `CCN(CC)c1ccc(N2CC=CC34O[C@@H]5C=CCCOC(=O)C5[C@H]3C(=O)N(CCO)[C@@H]4C2=O)cc1` (some centres undefined), the z-score was 0.0656 in experiment [1]; -0.371 (inactive) in experiment [2]; -0.281 (inactive) in experiment [3]; 0.469 (inactive) in experiment [5]; -0.106 (inactive) in [6]; 0.449 (inactive) in experiment [7]. For the same molecule, the z-score in [8] is 0.2 (inactive); in experiment [9], 0.553; in experiment [12], 0.0497; in [13], -5.85 (inactive); in [14] it was -0.516 (inactive); in [15] it was -0.584 (inactive). For the same molecule, the composite z-score in experiment [4] was -1.3 (inactive); in [10], 0.0074; in [11], -0.828 (inactive); in the experiment on XIP peptide (Xip251-270), -0.72.

With `CN1C(=O)[C@@H]2[C@@H](CC(COc3ccccc3)=C([C@H](O)CCc3ccccc3)[C@@H]2CO)C1=O`, the z-score in experiment [1] is 0.358; in [2], -3.31 (inactive); in experiment [3], 0.0223 (inactive); in experiment [5], -0.104 (inactive); in experiment [6], -0.136 (inactive); in [7], 2.19 (inactive). For the same molecule, the z-score in [8] is 1.17 (inactive); in experiment [9], 0.685; in experiment [12], -0.0804; in experiment [13], -6.39 (inactive); in experiment [14] it was -1.25 (inactive); in experiment [15] it was -1.34 (inactive). Besides, the composite z-score in [4] is -0.171 (inactive); in [10] it was 0.0178; in [11], -0.221 (inactive); in the experiment on XIP peptide (Xip251-270), 0.365.

Regarding `CCCCC(=C=CC[C@H](O)c1ccc(OCCO)cc1)C[C@H](O)c1cc(Cl)cc(Cl)c1O`, the z-score was 0.984 in experiment [1]; -4.58 (inactive) in experiment [2]; 0.437 (inactive) in experiment [3]; 0.579 (inactive) in experiment [5]; -0.674 (inactive) in experiment [6]; 0.947 (inactive) in [7]. For the same molecule, the z-score in experiment [8] is 0.514 (inactive); in experiment [9] it was 1.36; in experiment [12], -1.51; in experiment [13] it was -2.25 (inactive); in experiment [14], -0.0695 (inactive); in experiment [15], -0.301 (inactive). Further, the composite z-score in [4] is -1.74 (inactive); in experiment [10], -0.0773; in experiment [11], -0.0399 (inactive); in the experiment with XIP peptide (Xip251-270) it was 0.416.

As to `C=C[C@H](C)[C@H](OC(=O)Nc1ccc(OC)cc1)c1ccc(OCCO)cc1`, the z-score in experiment [1] was -0.178; in experiment [2], -5.91 (inactive); in experiment [3] it was 1.69 (inactive); in [5] it was 0.413 (inactive); in experiment [6] it was -0.354 (inactive); in [7] it was 1.43 (inactive). In addition, the z-score in experiment [8] was 0.465 (inactive); in experiment [9] it was 0.603; in experiment [12], -1.15; in [13], -4.59 (inactive); in experiment [14] it was -0.806 (inactive); in [15], -0.261 (inactive). Further, the composite z-score in [4] is -0.285 (inactive); in experiment [10], 0.34; in [11], 0.526 (inactive); in the experiment on XIP peptide (Xip251-270), -0.0503.

As to `COC(=O)[C@@]1(Cc2ccc(F)cc2)[C@H]2c3cc(C(=O)N4CCCC4)n(C)c3C[C@H]2CN1C(=O)c1ccccc1`, the z-score in experiment [1] is 0.0015; in experiment [2], -1.24 (inactive); in experiment [3], -0.698 (inactive); in experiment [5], 0.523 (inactive); in experiment [6] it was 0.309 (inactive); in [7], -0.359 (inactive). Further, the z-score in experiment [8] is -0.482 (inactive); in experiment [9], -0.069; in experiment [12], -0.37; in experiment [13], -6.1 (inactive); in experiment [14], -0.0152 (inactive); in experiment [15], 0.504 (inactive). The composite z-score is -0.316 (inactive) in [4], 0.49 in [10], 0.125 (inactive) in [11] and 0.664 with XIP peptide (Xip251-270).

Regarding `O=C1N(CCS(=O)(=O)c2ccccc2)Cc2ccccc2[C@@H]2OC(c3ccc(OCCCO)cc3)=N[C@]12CCS(=O)(=O)c1ccccc1`, the z-score was 0.638 in experiment [1]; 1.6 (inactive) in [2]; 0.298 (inactive) in experiment [3]; 1.71 (inactive) in [5]; 2.85 (inactive) in experiment [6]; 0.958 (inactive) in experiment [7]. For the same molecule, the z-score is 0.31 (inactive) in experiment [8]; -0.458 in experiment [9]; -2.1 in [12]; 0.71 (inactive) in experiment [13]; 0.367 (inactive) in experiment [14]; 0.793 (inactive) in [15]. The composite z-score in experiment [4] was 0.324 (inactive); in experiment [10], -0.0062; in [11], 1.25 (inactive); in the experiment on XIP peptide (Xip251-270), 0.86.

For `COc1cc(NN2C(C(O)c3ccc(I)cc3)C=CC3C(=O)N(c4ccccc4)C(=O)C32)cc(OC)c1OC` (centres undefined), the z-score was -1.35 in [1]; 0.645 (inactive) in experiment [2]; -0.694 (inactive) in experiment [3]; 0.835 (inactive) in [5]; 0.0247 (inactive) in experiment [6]; 0.456 (inactive) in experiment [7]. Besides, the z-score in [8] is 0.176 (inactive); in experiment [9], -1.34; in experiment [12], -0.908; in [13], -4.54 (inactive); in experiment [14], 0.505 (inactive); in [15] it was 0.241 (inactive). Further, the composite z-score is -0.755 (inactive) in [4], 0.162 in experiment [10], 0.204 (inactive) in experiment [11] and 0.816 in the experiment with XIP peptide (Xip251-270).

As to `Cc1ccc(N2C(=O)c3ccccc3[C@](C)(C(=O)NCc3ccccc3)[C@@H]2c2ccc(CO)cc2)nc1`, the z-score was -0.776 in experiment [1]; -0.878 (inactive) in experiment [2]; 1.13 (inactive) in [3]; 0.882 (inactive) in experiment [5]; 0.741 (inactive) in [6]; 0.349 (inactive) in [7]. Moreover, the z-score was 0.329 (inactive) in experiment [8]; 0.994 in [9]; -1.34 in experiment [12]; -0.408 (inactive) in [13]; -0.0668 (inactive) in [14]; 0.0633 (inactive) in experiment [15]. Besides, the composite z-score in experiment [4] is 1.07 (inactive); in experiment [10] it was -0.0326; in experiment [11], -0.353 (inactive); in the experiment with XIP peptide (Xip251-270) it was -0.33.

As to `CC(C)[C@H]1NC(=O)[C@@]23C(=O)N[C@@H](Cc4ccccc4)C2[C@H](C)[C@@]2(C)O[C@H]2C3/C=C/C/C=C\CNC(=O)[C@H](Cc2ccccc2)NC1=O` (some centres undefined), the z-score was -0.875 in experiment [1]; -0.516 (inactive) in [2]; -0.504 (inactive) in experiment [3]; -0.377 (inactive) in [5]; -0.472 (inactive) in [6]; -0.0953 (inactive) in experiment [7]. The z-score in experiment [8] is -1.2 (inactive); in [9], -1.26; in [12], -2.45; in experiment [13], -5.69 (inactive); in experiment [14] it was 0.174 (inactive); in experiment [15], 0.5 (inactive). The composite z-score in [4] was -0.141 (inactive); in experiment [10] it was -0.288; in [11] it was 0.21 (inactive); with XIP peptide (Xip251-270), 0.763.

For the origin of these results see PubChem BioAssay.
